High-throughput results: PubChem BioAssay, several laboratories
Hits are enriched below; roughly 0.74% of the tested compounds scored in any of these assays.
LANA DNA inh: inhibitors of KSHV LANA C-terminal domain DNA binding. MBP-C-LANA/FAM-LBS DNA binding, fluorescence polarization. inhibition, % at 9 µM. 0.078% of 340,000 active;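 active = highest replicate inhibition at or above 60% at 9 µM, even if other replicates fall short; inactive = all replicates below 60% inhibition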;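 note: 0% = neutral control wells and 100% = 4 µM acridine orange control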
RTF Ca sens inh: cardiac RTF calcium desensitization | P19429+P45379 | IANBD-labeled cardiac RTF, Ca2+ fluorescence | 0.12% of 340,000 active | inhibition, % at 7.15 µM;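 active = inhibition above the mean inhibition of all tested compounds plus 3 SD, cut at about 17% in these data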;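 note: assay run at fixed EC70 calcium of 1.6 mM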
RTF Ca sens act: increases calcium sensitivity of human cardiac regulated thin filaments; activation, % at 7.2 µM; 0.24% of 340,000 active; AID 493008; IANBD-labeled TnC RTF fluorescence at EC20 calcium; 0% EC20 calcium, 100% full calcium; P19429+P45379;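 active = activation above the mean over all tested compounds plus 3 SD, cut at about 30% in these data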;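 note: rise in fluorescence read as greater calcium sensitivity of cardiac thin filaments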
E coli Lon inh: E. coli protease La inhibition; purified E. coli Lon protease, fluorescence polarization; inhibition, % at 7.94 µM; 0.42% of 360,000 active; AID 602123; in the data active = inhibition above about 13%, passing the limit was not always enough;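 note: 0% = enzyme with probe and DMSO and 100% = no enzyme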
Keap1 Nrf2 FP: disrupts human Keap1 binding to Nrf2 peptide; Q14145; Keap1 Kelch-Nrf2 peptide fluorescence polarization, 1536-well; inhibition, % at 9.4 µM; 0.15% of 340,000 active; AID 504523; in the data active = inhibition above about 12%;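 note: human Keap1 Kelch domain with fluorescein labeled Nrf2 9mer peptide probe; 0% = neutral control wells and 100% = peptide positive control; higher means more block of Keap1 binding to Nrf2 peptide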
Target sequence (Q14145 whole entry, looked up, the tested form may be a part): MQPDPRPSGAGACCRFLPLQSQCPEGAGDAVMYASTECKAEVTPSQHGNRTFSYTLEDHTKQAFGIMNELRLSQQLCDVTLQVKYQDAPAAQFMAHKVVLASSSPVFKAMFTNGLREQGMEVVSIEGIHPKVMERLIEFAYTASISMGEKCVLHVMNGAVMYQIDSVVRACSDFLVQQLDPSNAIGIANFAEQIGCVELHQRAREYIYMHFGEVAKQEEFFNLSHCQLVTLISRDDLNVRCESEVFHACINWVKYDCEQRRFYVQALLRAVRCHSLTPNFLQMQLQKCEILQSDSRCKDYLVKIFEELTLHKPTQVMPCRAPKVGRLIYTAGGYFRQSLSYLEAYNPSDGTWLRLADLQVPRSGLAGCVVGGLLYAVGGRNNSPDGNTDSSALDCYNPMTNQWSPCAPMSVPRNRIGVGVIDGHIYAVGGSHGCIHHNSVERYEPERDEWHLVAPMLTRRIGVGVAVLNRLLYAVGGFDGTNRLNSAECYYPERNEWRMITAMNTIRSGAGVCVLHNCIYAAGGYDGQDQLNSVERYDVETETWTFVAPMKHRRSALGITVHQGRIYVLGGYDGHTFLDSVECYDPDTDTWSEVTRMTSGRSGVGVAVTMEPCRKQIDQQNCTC
RTF inh confirm: cardiac RTF calcium sensitivity inhibition, confirmation; inhibition, % at 7.15 µM; reconstituted cardiac thin filaments, calcium sensitivity fluorescence; 8% of 360 active; shares compounds with RTF Ca sens inh; in the data active = inhibition above about 18%
The depositor's hits bear a star; . = no result given.

SMILES | LANA DNA inh | RTF Ca sens inh | RTF Ca sens act | E coli Lon inh | Keap1 Nrf2 FP | RTF inh confirm
O=C(CCCCCN1C(=O)c2ccccc2C1=O)Nc1ccccc1 | 0 | 18* | 1 | -2 | -3 | -5
O=C(CSc1nc(-c2ccccc2)nc2c1Cc1ccccc1O2)Nc1ccc(C(=O)O)cc1 | 1 | 20* | -15 | -5 | -4 | 2
COc1ccc(-n2c(O)c(/C=N/NS(=O)(=O)c3ccc(C)cc3)c3ccccc3c2=O)cc1OC | -12 | -75 | 59* | -498 | -133 | .
COc1ccc(Cc2c(-c3ccc(OC)c(OC)c3)nc3cc(C)c(Br)c(C)n23)c(C)c1 | . | . | . | 1 | . | .
Cc1cccc(-c2c3c(=O)n(C)c(=O)n(C)c3cn2-c2ccc(O)cc2)c1 | 0 | -6 | 2 | -8 | -2 | .
Cc1ccc(NC(=O)Nc2nnc([C@H]3C[C@H](O)[C@@H](CO)O3)s2)cc1 | . | . | . | -2 | . | .
CCCOC(=O)c1ccc(NC(=O)c2c(Cl)ccc(Cl)c2OC)cc1 | 2 | 21* | -6 | 0 | 3 | -2
O=[N+]([O-])c1cc([N+](=O)[O-])c2oc(-c3ccccc3)c(Br)c2c1O | 4 | 27* | -30 | -1 | -2 | 12
O=C(COc1ccc(Br)cc1Br)NC(=S)N1CCCc2ccccc21 | 0 | 17* | 0 | 7 | -2 | -3
O=C(O)c1ccc2c(c1)[C@@H]1C=CC[C@@H]1[C@H](c1ccccn1)N2 | 98* | 86* | -37 | 17 | 6 | 22*
CCN(CC)CCNC(=O)c1ccc(Sc2ccc(C)cc2)c(NC(C)=O)c1 | -1 | 18* | -1 | 1 | -4 | -5
CCC(C)(C)n1nnnc1C(C(C)C)N(Cc1cccnc1)Cc1ccco1 (configuration not stated) | -1 | -4 | 8 | -6 | 3 | .
COc1ccc(C(=O)N/N=C/c2c[nH]c3ccccc23)cc1 | -7 | -4 | -5 | -4 | -4 | .
Cc1nc2c(-c3ccc(F)cc3)cnn2c(N)c1-c1ccccc1 | 4 | 20* | -11 | 10 | -4 | 3
COc1ccc(OC)c(CC(=O)Nc2ccc3c(c2)c(=O)n(C)n3Cc2cccc(C(F)(F)F)c2)c1 | . | . | . | 3 | . | .
O=C(Cn1nc(-c2ccccc2)c2ccccc2c1=O)Nc1cccnc1 | 0 | -3 | 1 | -2 | -2 | .
CC(C)OC(=O)N(C)C[C@@H]1OCc2ccccc2-c2c(n(C)c3ccccc23)C(=O)N([C@@H](C)CO)C[C@H]1C | . | . | . | -1 | . | .
Cc1nn(-c2ccccc2)c(N2CCCC2)c1/C=N/NC(=O)c1ccccc1O | -1 | -11 | 2 | -3 | -1 | .
CCOC(=O)c1ccc(NC(=S)N(CCCN2CCN(CC)CC2)Cc2cccs2)cc1 | 1 | 17* | -4 | 1 | 0 | -2
CC(=NO)C1(C)CC=CCC1CO (configuration not stated) | . | . | . | -8 | . | .
CCN(CC)c1ccc(C(=C2C=CC(=[N+](CC)CC)C=C2)c2ccc(N(CC)CC)cc2)cc1 | -1 | 23* | -25 | -2 | 1 | 10
O=C(O)CSc1cc(C(=O)c2ccccc2O)cn2c(=O)c3c4c(sc3nc12)CCCC4 | 2 | 22* | -8 | 0 | 0 | 5
CCOc1ccc(CN(C)C(=O)c2cccnc2OCC)cc1OC | -1 | 18* | -3 | -6 | 2 | 0
CC(C)CC#Cc1ccc2c(c1)O[C@H](CN(C)C(=O)Nc1ccccc1)[C@@H](C)CN([C@H](C)CO)S2(=O)=O | . | . | . | -8 | . | .
COCCN(C(=O)CN1CCCc2ccccc21)c1c(N)n(Cc2ccccc2)c(=O)[nH]c1=O | 24 | -100 | 61* | -18 | -4 | .
O=C1NC[C@H](Cc2ccccc2)N(CC2CCN(CCC34CC5CC(CC(C5)C3)C4)CC2)C1=O | 0 | 1 | -9 | 0 | 0 | .
CC1C(=O)OC2C1CCC1(C)C3(C)C(=O)C=CC213 (configuration not stated) | . | . | . | -13 | . | .
O=C(NC(c1ccc(-c2ccccc2)cc1)c1cnccn1)C1CCN(Cc2ccc3c(c2)OCO3)CC1 (configuration not stated) | . | . | . | -6 | . | .
COc1ccc(CC2(CO)CCN(Cc3cccc4nccnc34)CC2)cc1 | 1 | -9 | 2 | 1 | 6 | .
Cc1ccc(S(=O)(=O)N2CCOCC2)cc1C(=O)NCCCN1CCCC1=O | . | . | . | -2 | . | .
